JMJD2A Tudor inh: blocks the human JMJD2A Tudor domain. AlphaScreen JMJD2A-Tudor / H3K4me3 peptide binding. Potency, µM (titrated, usually from 114 µM), inactives show at the highest dose activity change, negative = inhibition, actives largely listed as inhibitors. 4.4% of 390,000 active. AID 504339; further: on the % scale 0 is the no-effect control and ±100 the full control effect; nearly all actives have a fitted effect of over 50% in size
L3MBTL1 block: inhibitors of human L3MBTL1; Q9Y468; Potency, µM (top dose mostly 57.1 µM), for the others: at the highest dose activity, negative = inhibition, actives largely listed as inhibitors; AlphaScreen L3MBTL1–H3K9me1 peptide binding; AID 485360; 0.66% of 230,000 active; further: on the % scale 0 is the no-effect control and ±100 the full control effect; nearly all actives have a fitted effect of over 60% in size
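L3MBTL1 50 nM + b-AHA-H3(1-15)K9me1 75 nM, 30 min RT; compound added, 30 min RT; streptavidin donor/Ni-chelate acceptor beads 10 ug/mL each final, 30 min RT dark; AlphaScreen read.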
G9a inh: G9a (human) methyltransferase inhibition | 8.8% of 350,000 active | Potency, µM (highest dose often 102 µM), for the others: top-dose activity, negative = inhibition, usual class: inhibitors | AID 504332 | Q96KQ7 | G9a H3K9 monomethylation, AlphaScreen, 2 h; further: on the % scale 0 is the no-effect control and ±100 the full control effect; nearly all actives have a fitted effect of over 75% in size
Target sequence (Q96KQ7 913-1193 limits assumed): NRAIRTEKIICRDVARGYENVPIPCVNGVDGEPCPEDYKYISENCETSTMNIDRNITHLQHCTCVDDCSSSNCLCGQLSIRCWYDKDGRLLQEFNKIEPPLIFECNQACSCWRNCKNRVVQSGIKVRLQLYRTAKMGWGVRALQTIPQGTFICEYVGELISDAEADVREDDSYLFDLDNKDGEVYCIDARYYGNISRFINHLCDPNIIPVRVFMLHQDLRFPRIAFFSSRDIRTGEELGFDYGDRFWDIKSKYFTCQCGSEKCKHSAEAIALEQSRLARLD
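Enzyme 20 nM + cpd, 15 min RT; add b-H3K9 pep 500 nM / SAM 20 uM; 2 h RT; anti-H3K9me1 Ab 0.5 ug/mL + SA donor / anti-rabbit acceptor beads 20 ug/mL each, 10 min; AlphaScreen read.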
BAZ2B inh: inhibitors of human BAZ2B bromodomain; AlphaScreen BAZ2B-H3K14Ac peptide displacement; Potency, µM (top dose mostly 114 µM), without a hit: at the highest dose activity change, negative = inhibition, usual class: inhibitors; 4.4% of 360,000 active; further: on the % scale 0 is the no-effect control and ±100 the full control effect; nearly all actives have a fitted effect of over 60% in size
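In this displacement format the biotinylated H3(5-23) peptide acetylated at Lys14 serves as ligand at 50 nM, with BAZ2B at 50 nM in PBS pH 7.4 containing 0.01% Tween-20. Donor and acceptor beads are 10 ug/mL final.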
HP1b chromo inh: blocks HP1-beta chromodomain binding to methylated histone tails. P83916. Potency, µM (series often up to 114 µM), for the others: at the top dose activity change, negative = inhibition, usual class: inhibitors. 0.56% of 390,000 active. AID 540317. AlphaScreen HP1-beta / biotin-H3K9me3 peptide binding; further: nearly all actives have a fitted effect of over 70% in size
Target sequence (P83916 whole entry, looked up): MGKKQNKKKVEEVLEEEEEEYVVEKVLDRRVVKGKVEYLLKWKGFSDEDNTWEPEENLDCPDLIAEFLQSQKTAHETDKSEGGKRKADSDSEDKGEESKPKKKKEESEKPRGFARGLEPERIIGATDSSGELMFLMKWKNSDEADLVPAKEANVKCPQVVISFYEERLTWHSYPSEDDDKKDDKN
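HP1-beta protein (50 nM final) preincubated 30 min at room temperature with biotinylated H3(1-18)K9me3 peptide (50 nM) in PBS pH 7.4, 0.01% Tween-20, then compound added for 30 min. AlphaScreen streptavidin donor/nickel chelate acceptor beads (10 ug/mL final), 30 min dark, luminescence read.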
Numbers without * were called inactive; [ ] = another dose, or the depositor's remark. Only some compounds are listed: those with a hit (about 11% of all), similar ones and a draw of the others. The call rests on the fitted dose curve; in most records, active means well fitted inhibition curve with a large enough effect; inconclusive means small, poorly fitted or top-dose-only effect; inactive means no such curve, though single readings can be large or run the other way. Potency means the concentration at half of the fitted maximal effect.

How did CCc1cc2c(=O)n3c(nc2s1)-c1[nH]c2ccc(OC)cc2c1CC3 do in these assays?
JMJD2A Tudor inh: 22µM*; L3MBTL1 block: 3%; G9a inh: inconclusive; BAZ2B inh: 8%; HP1b chromo inh: 21%

What do the screens show for `COCCSc1ccccc1C(=O)NCc1ccc(S(N)(=O)=O)cc1`?
JMJD2A Tudor inh: -18%; G9a inh: 45µM*; BAZ2B inh: 37%; HP1b chromo inh: 9%

What do the screens show for `O=C(CCCOc1ccc(Cl)cc1Cl)N1CCc2ccccc2C1`?
JMJD2A Tudor inh: 84%; L3MBTL1 block: -4%; G9a inh: 30%[59 µM]; BAZ2B inh: 68%; HP1b chromo inh: 119%

What do the screens show for `O=c1[nH]c2ccc(NCc3ccccc3F)cc2[nH]1`?
JMJD2A Tudor inh: inconclusive; G9a inh: 18µM*; BAZ2B inh: inconclusive; HP1b chromo inh: -1%

How did Cc1ccc(-c2nnc3sc(C4COc5ccccc5O4)nn23)cc1 (configuration not stated) do in these assays?
JMJD2A Tudor inh: -22%; L3MBTL1 block: 3%; G9a inh: -4%[59 µM]; BAZ2B inh: -3%; HP1b chromo inh: 22%

How did CCN1C(=NCCCCO)N[C@@H](c2cccc(C(F)(F)F)c2)C(C(=O)OC)=C1C do in these assays?
JMJD2A Tudor inh: inconclusive; L3MBTL1 block: 14%; G9a inh: 21%[12.7 µM]; BAZ2B inh: inconclusive; HP1b chromo inh: 47%

Results for CCN(C(=O)CSc1nc(-c2ccccc2)cn1N)c1c(N)n(Cc2ccccc2)c(=O)[nH]c1=O ?
JMJD2A Tudor inh: -11%; L3MBTL1 block: -5%; G9a inh: inconclusive; BAZ2B inh: -4%; HP1b chromo inh: 19%

How did O=C(NNc1cc(Br)c(O)c(Br)c1)c1ccccc1 do in these assays?
JMJD2A Tudor inh: 8.9µM*; G9a inh: 5µM*; BAZ2B inh: 8.9µM*; HP1b chromo inh: 40µM*

Results for O=C(C1CCC(Cn2c(=O)c3sccc3n(Cc3cccc(F)c3)c2=O)CC1)N1CCCCC1 (configuration not stated) ?
JMJD2A Tudor inh: -32%; G9a inh: 10%[59 µM]; BAZ2B inh: -19%; HP1b chromo inh: 22%

How did COc1ccc(CCNC(=O)CCSCc2ccccc2Cl)cc1OC do in these assays?
JMJD2A Tudor inh: -8%; G9a inh: 7%[59 µM]; BAZ2B inh: 4%; HP1b chromo inh: 16%

How did COc1cc(C(=O)NC(C)c2ccc(-n3ccnc3)cc2)cc(OC)c1C (configuration not stated) do in these assays?
JMJD2A Tudor inh: 79µM*; G9a inh: 3.5µM*; BAZ2B inh: 50µM*; HP1b chromo inh: -5%

What do the screens show for `Cc1ccc(S(=O)(=O)N2[C@@H](c3ccc(Cl)cc3)C(C(=O)O)=CC[C@H]2c2ccc(C(C)C)cc2)cc1`?
JMJD2A Tudor inh: -18%; L3MBTL1 block: -7%; G9a inh: 15%[2.33 µM]; BAZ2B inh: 79µM*; HP1b chromo inh: 15%

How did CC1CCCN(CCCCOc2cccc(Br)c2)C1 (configuration not stated) do in these assays?
JMJD2A Tudor inh: 50µM*; L3MBTL1 block: -11%; G9a inh: inconclusive; BAZ2B inh: 50µM*; HP1b chromo inh: -14%

What do the screens show for `CCN1C(=O)[C@H]2[C@@H](c3ccc(Cl)cc3)N3C(=O)CN(CC4CC4)C(=O)[C@@]3(Cc3ccccc3)[C@H]2C1=O`?
JMJD2A Tudor inh: 1%; L3MBTL1 block: 2%; G9a inh: 71µM*; BAZ2B inh: -25%; HP1b chromo inh: 37%

How did Nc1ccccc1SCc1cn2ccccc2n1 do in these assays?
JMJD2A Tudor inh: -23%; L3MBTL1 block: 9%; G9a inh: 50µM*; BAZ2B inh: -9%; HP1b chromo inh: 17%

How did COc1ccc(C)cc1NC(=O)CSc1ccc(-c2ccco2)nn1 do in these assays?
JMJD2A Tudor inh: inconclusive; G9a inh: 40µM*; BAZ2B inh: inconclusive; HP1b chromo inh: -22%

How did COc1ccccc1NC(=O)NC1(C(=O)N2CCN(C)CC2)CCCCC1 do in these assays?
JMJD2A Tudor inh: 1%; G9a inh: -5%; BAZ2B inh: 2%; HP1b chromo inh: 20%

Results for COc1ccc(OCCCCN(C)Cc2ccccc2)cc1 ?
JMJD2A Tudor inh: 20µM*; L3MBTL1 block: -9%; G9a inh: inconclusive; BAZ2B inh: 71µM*; HP1b chromo inh: inconclusive

What do the screens show for `CCn1cc(C(=O)NCCc2ccccc2)c(=O)c2cc(S(=O)(=O)N3CCc4ccccc4C3)ccc21`?
JMJD2A Tudor inh: -14%; G9a inh: -2%[59 µM]; HP1b chromo inh: 9%

What do the screens show for `CCN1CCN(c2ccc(S(=O)(=O)N3CCOCC3)cc2NC(=O)c2ccc(C)cc2C)CC1`?
JMJD2A Tudor inh: -2%; L3MBTL1 block: 7%; G9a inh: inconclusive; BAZ2B inh: inconclusive; HP1b chromo inh: 43%

What do the screens show for `COc1ccc(C2=NN(C(C)=O)C(c3cn(-c4ccccc4)nc3-c3cccs3)C2)cc1` (configuration not stated)?
JMJD2A Tudor inh: -13%; G9a inh: 2%[59 µM]; BAZ2B inh: -21%; HP1b chromo inh: 31%

Results for Cc1ccc(C)c(N2CCN(C(c3ccc(N(C)C)cc3)c3nnnn3C(C)(C)C)CC2)c1 (configuration not stated) ?
JMJD2A Tudor inh: inconclusive; L3MBTL1 block: -11%; G9a inh: 4.5µM*; BAZ2B inh: -8%; HP1b chromo inh: -42%

Results for O=C(Nc1nnc(C2CCCCC2)s1)C1CCN(C(=O)c2ccco2)CC1 ?
JMJD2A Tudor inh: -19%; HP1b chromo inh: 25%

What do the screens show for `Cc1ccccc1CN1CCN(CC2CC3C=CC2C3)CC1` (configuration not stated)?
JMJD2A Tudor inh: 5.6µM*; G9a inh: 3.2µM*; BAZ2B inh: 22µM*; HP1b chromo inh: inconclusive

Results for Cc1ccc(C)c(OCCCCn2ccnc2)c1 ?
JMJD2A Tudor inh: inconclusive; G9a inh: inconclusive; BAZ2B inh: inconclusive; HP1b chromo inh: 9%

What do the screens show for `CC1=C(C(=O)O)N2C(=O)C(NC(=O)c3ccccc3Cl)C2SC1` (configuration not stated)?
JMJD2A Tudor inh: -20%; G9a inh: 1.8µM*; BAZ2B inh: 0%; HP1b chromo inh: 43%

Results for CC(=O)C1=C(c2ccc(Br)cc2)C(=O)c2ccccc2C1=O ?
JMJD2A Tudor inh: 22µM*; L3MBTL1 block: -11%; G9a inh: 35µM*; BAZ2B inh: 25µM*; HP1b chromo inh: 25µM*

Results for COc1cc(/C=N/Nc2nc3ccccc3s2)cc([N+](=O)[O-])c1O ?
JMJD2A Tudor inh: 40µM*; L3MBTL1 block: -11%; G9a inh: 32µM*; BAZ2B inh: 35µM*; HP1b chromo inh: inconclusive

What do the screens show for `Oc1c(Cl)cc(Cl)c2c1NCCC2`?
JMJD2A Tudor inh: 56µM*; L3MBTL1 block: -6%; G9a inh: inconclusive; BAZ2B inh: inconclusive; HP1b chromo inh: 50µM*

Results for CCc1cc(C(c2ccccn2)N2CCN(C)CC2)c(NC(=O)c2ccccc2)s1 (configuration not stated) ?
JMJD2A Tudor inh: inconclusive; L3MBTL1 block: -5%; G9a inh: 40µM*; BAZ2B inh: -36%; HP1b chromo inh: 7%

Results for COc1ccccc1C(CNc1ncccc1[N+](=O)[O-])N(C)C (configuration not stated) ?
JMJD2A Tudor inh: -22%; G9a inh: inconclusive; BAZ2B inh: -13%; HP1b chromo inh: -8%

Screens as filed in PubChem.
